Drawing on PubChem BioAssay (NCI), this text covers growth for nine molecules.

Holding throughout (experiment): NCI-60 one-dose screen, 48 h (100 = growth as untreated, 0 = no growth, -100 = all killed)
For experiment [1], the system named is HCT-15 colon. To be noted: 10 µM unless noted.
Experiment [2] relates to HT29 colon. As to conditions: 10 µM unless noted.
For experiment [3], the system named is SNB-75 CNS. As to conditions: 10 µM unless noted.
For experiment [4], the system named is SNB-19 CNS. As to conditions: 10 µM unless noted.
Experiment [5] relates to U251 CNS. As to conditions: 10 µM unless noted.
The test system of experiment [6] is SK-MEL-5 melanoma. To be noted: 10 µM unless noted.
For experiment [7], the system named is UACC-62 melanoma. To be noted: 10 µM unless noted.
The subject of experiment [8] is LOX IMVI melanoma. To be noted: 10 µM.
For experiment [9], the system named is SK-MEL-28 melanoma. To be noted: 10 µM unless noted.
The test system of experiment [10] is SK-MEL-2 melanoma. To be noted: 10 µM unless noted.
The subject of experiment [11] is EKVX NSCLC. To be noted: 10 µM unless noted.
Experiment [12] concerns SN12C renal. As to conditions: 10 µM unless noted.
The subject of experiment [13] is UO-31 renal. As to conditions: 10 µM unless noted.
For experiment [14], the system named is TK-10 renal.
Experiment [15] deals with ACHN renal. To be noted: 10 µM unless noted.
Experiment [16] concerns CAKI-1 renal. As to conditions: 10 µM unless noted.
Experiment [17] deals with A498 renal. As to conditions: 10 µM unless noted.
For experiment [18], the system named is CCRF-CEM leukemia. To be noted: 10 µM unless noted.
For experiment [19], the system named is MOLT-4 leukemia. As to conditions: 10 µM unless noted.
Experiment [20] concerns PC-3 prostate. As to conditions: 10 µM unless noted.

“And” between values parts separate entries of the source, which are not always exact repeats. Equal entries are not always repeated. About 83,000 compounds went through this panel and 20% of them were active in at least one assay; those are over-represented in the sample as a whole.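 In brief: 96-well plates, 48 h treatment, single concentration, percent growth endpoint.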 A number with no mark means an inactive call. The source made the active and inactive calls. The calls were made as follows: active = growth percent below 10; inactive = the rest.

For `Cc1cc(Nc2ccc3c(c2)OCO3)c2cc3c(cc2n1)OCO3`, the growth in experiment [1] was 19.9%; in experiment [2] it was 15.8%; in [3] it was 25.6%; in experiment [4] it was 0.716% (active); in [5], 19.9%; in experiment [6], 22.6%. In addition, the growth in experiment [7] is 34%; in [8] it was 14.3%; in experiment [9] it was 34.2%; in experiment [10], 22.5%; in experiment [11], 44.9%; in [12], 47%. The growth in [13] is 28.5%; in experiment [14] (10 µM unless noted) it was 59.7%; in experiment [15], 50.9%; in experiment [16], 19.5%; in experiment [17], -1.69% (active); in [18], -7.98% (active). Also, the growth in experiment [19] was 35.8%.

Turning to `O=S(=O)(O)C(C(I)I)S(=O)(=O)O`, the growth is 110% in experiment [1]; 118% in experiment [2]; 98.3% in [3]; 113% in experiment [4]; 96.3% in [5]; 95.7% in experiment [20]. The growth is 110% in [7]; 101% in experiment [8]; 114% in [9]; 109% in experiment [10]; 112% in experiment [11]; 110% in experiment [12]. Besides, the growth is 89.6% in [13]; 111% in [14] (10 µM unless noted); 114% in experiment [15]; 100% in experiment [16]; 106% in experiment [17]; 105% in experiment [18]. Moreover, in experiment [19], the growth was 103%.

Regarding `Nc1ccn(C2OC(CO)C(O)C2F)c(=O)n1` (centres undefined), the growth is 95.8% in experiment [1]; 79% in experiment [2]; 79.5% in [3]; 90.5% in experiment [4]; 78.6% in [5]; 92.5% in [6]. Besides, the growth in experiment [7] was 77.7%; in [8] it was 79.6%; in experiment [9], 60.5%; in experiment [10], 90.1%; in experiment [11], 96.4%; in experiment [12], 78.8%. The growth is 76.8% in experiment [13]; 92.5% in experiment [14] (10 µM unless noted); 62.1% in experiment [15]; 69.8% in [16]; 88.5% in [17]; 19.1% in experiment [18]. For the same molecule, in experiment [19], the growth was -15.5% (active).

Turning to `OCCNc1ccccc1`, the growth in experiment [1] was 105%; in [2], 104%; in [3], 91.3%; in experiment [4], 116%; in [5], 97.6%; in experiment [20], 95.7%. Moreover, the growth in experiment [7] is 109%; in experiment [8] it was 94.3%; in [9], 107%; in experiment [10] it was 103%; in experiment [11] it was 111%; in experiment [12], 108%. Moreover, the growth in experiment [13] is 90.9%; in [14] (10 µM unless noted) it was 101%; in experiment [15] it was 108%; in [16] it was 96.7%; in experiment [17] it was 99.1%; in experiment [18] it was 105%. The growth in experiment [19] was 101%.

Regarding `CC(=O)N(C)N=Nc1ccc(C)cc1`, the growth in [1] was 107%; in [2], 116%; in [3] it was 93.2%; in experiment [4] it was 101%; in [5] it was 106%; in experiment [6], 103%. In addition, the growth is 101% in experiment [7]; 98.1% in [8]; 116% in experiment [9]; 101% in experiment [10]; 101% in [11]; 100% in [12]. Also, the growth was 81.6% in experiment [13]; 92.7% in experiment [14] (10 µM unless noted); 108% in experiment [15]; 98.6% in experiment [16]; 100% in [17]; 95.6% in experiment [18]. Also, in experiment [19], the growth is 112%.

For `O=C(O)c1ccc(OCc2ccccc2)cc1`, the growth in [1] is 109%; in experiment [2] it was 100%; in experiment [3], 87.8%; in experiment [4] it was 95%; in experiment [5] it was 93.7%; in experiment [6] it was 96.2%. The growth in [7] was 95.6%; in [8] it was 98.3%; in experiment [9], 101%; in experiment [10] it was 101%; in [11], 110%; in experiment [12], 98.2%. Moreover, the growth in experiment [13] is 89.6%; in experiment [14] (10 µM unless noted), 96.7%; in experiment [15], 94.3%; in experiment [16], 92.7%; in experiment [18], 104%; in experiment [19], 98%.

Take `CC(=O)c1ccc(C)cc1`: the growth was 113% in [1]; 111% in experiment [2]; 90.1% in experiment [3]; 109% in experiment [4]; 108% in [5]; 106% in [20]. Besides, the growth in experiment [6] is 105%; in experiment [8], 108%; in experiment [11], 98.5%; in [12] it was 103%; in [13], 75.7%; in experiment [14] (10 µM unless noted), 105%. Also, the growth in experiment [15] is 109%; in experiment [16] it was 109%; in experiment [17], 94.5%; in experiment [18] it was 108%; in experiment [19], 107%.

As for `C=CC(C)(C)n1cc(C2=C(O)C(=O)C(c3cn(C(C)(C)C=C)c4ccccc34)=C(O)C2=O)c2ccccc21`, the growth is 84.2% in [1]; 99.3% in experiment [2]; 67.8% in [3]; 80.2% in [4]; 82.6% in [5]; 80.8% in experiment [20]. Further, the growth in [8] was 97.2%; in experiment [10] it was 95.9%; in experiment [11], 87.2%; in experiment [12] it was 101%; in [13], 74.1%; in experiment [14] (10 µM) it was 92.7%. Further, the growth in experiment [14] (100 µM) is -99.2% (active) and -100% (active); in experiment [15], 94.4%; in [16] it was 89.7%; in [18], 78.5%; in experiment [19], 88.7%.

In the case of `OCCOc1ccc(-c2cc(-c3ccccn3)nc(-c3ccccn3)c2)cc1`, the growth is 19.1% in experiment [1]; 4.07% (active) in experiment [2]; 24.1% in [3]; 20.6% in experiment [4]; 4.7% (active) in [5]; 20.1% in experiment [20]. For the same molecule, the growth in experiment [7] is -44.8% (active); in experiment [8], -29.6% (active); in [10] it was 37.6%; in experiment [11], 18.5%; in [12], 11.7%; in [13] it was -14.5% (active). The growth in experiment [14] (10 µM unless noted) was 28%; in [15], 3.04% (active); in experiment [16] it was 3.07% (active); in [18] it was 3.02% (active); in experiment [19], -6.16% (active).
